From PubChem BioAssay AID2058 (Sanford-Burnham Center for Chemical Genomics, 2009)
The whole screen tested about 290,000 compounds, of which about 150 (0.052%) were called active.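 How the source made its calls: active means inhibition of at least 50% with at least 30 cells and total cytoplasm GFP at most 10,000,000; inconclusive means under 30 cells or total GFP of 10,000,000 plus; inactive means the rest.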 The list comes from a sample in which actives are over-represented; it also holds similar structures and randomly drawn compounds. Potency and affinity values are given separately.

molecular target: G-protein coupled receptor 35 (Homo sapiens) (UniProt Q9HC97); assay: GPR35 antagonists blocking zaprinast-driven arrestin recruitment, primary screen, imaging, U2OS, beta-arrestin-GFP, zaprinast agonist (AID 2058); settings: U2OS GPR35 beta-arrestin-GFP translocation imaging, zaprinast antagonism; at 10 µM; hits give high values
Sequence (Q9HC97 whole entry, looked up): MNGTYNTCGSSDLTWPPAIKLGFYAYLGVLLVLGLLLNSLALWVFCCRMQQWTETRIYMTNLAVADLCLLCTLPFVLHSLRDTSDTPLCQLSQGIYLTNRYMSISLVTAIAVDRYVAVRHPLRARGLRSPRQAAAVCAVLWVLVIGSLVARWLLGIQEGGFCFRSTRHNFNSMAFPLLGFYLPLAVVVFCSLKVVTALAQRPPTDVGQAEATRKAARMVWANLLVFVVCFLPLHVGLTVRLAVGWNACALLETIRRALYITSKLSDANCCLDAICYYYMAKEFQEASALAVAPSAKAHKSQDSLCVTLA

inhibition, active:
O=C(NCc1nnc(SCc2ccc(C(F)(F)F)cc2)n1-c1ccccc1)C12CC3CC(CC(C3)C1)C2 89.4%
O=C(/C=C/c1ccccc1)NC(NC(=S)Nc1ccc(Cl)cc1Cl)C(Cl)(Cl)Cl (stereo not given) 76.2%
Cc1cc(-c2nn(-c3ccccc3F)cc2CN(C)CC(O)CO)c(C)s1 (stereo not given) 103%
CC(C)(C=O)C1=CC(=O)c2ccccc2C1=O 78.8%
CCN1CC=C2C(C#N)=C(N)C(C#N)(C#N)C(CCc3ccccc3)C2C1 (stereo not given) 90.4%
CC(C)N1CC=C2C(C#N)=C(N)C(C#N)(C#N)C(c3ccccc3)C2C1 (stereo not given) 69%
CCOC(=O)CC1C(=O)NCCN1c1nc2c(C)cccn2c(=O)c1/C=C1\SC(=S)N(CC(C)C)C1=O (stereo not given) 58.9%
CCN1CC=C2C(C#N)=C(N)C(C#N)(C#N)[C@H](c3ccoc3)[C@H]2C1 67.4%
O=Cc1[nH]c2ccccc2c1N(C(=O)CCl)c1ccc([N+](=O)[O-])cc1 80.7%
CCCN1CC=C2C(C#N)=C(N)C(C#N)(C#N)C(c3cccc(OC)c3OC)C2C1 (stereo not given) 101%
O=C1/C(=C\c2cc([N+](=O)[O-])ccc2O)SC(=S)N1Cc1ccc(Cl)cc1 61.1%

inhibition, inactive:
O=C(CCc1nnc2n(Cc3ccc(F)cc3)c(=O)c3ccccc3n12)NCCCN1CCOCC1 -5.8%
Cc1cccc(Oc2ncnc3onc(C)c23)c1 -0.9%
CCOC(=O)C1CCN(C(=O)CSc2ccccc2)CC1 -1.8%
COc1c(S(=O)(=O)Nc2cccnc2)ccc(Cl)c1Cl 0.5%
NNC(=O)c1sc(-c2ccc(Cl)cc2)cc1N 10.1%
CC(=O)Nc1cccc(NC(=O)Cc2ccc3ccccc3c2)c1 0.8%
CCn1c(O)c(/C=C/C=C/C=Nc2ccccc2)sc1=S -0.5%
COc1cccc(/C=C2\SC(=S)N(CCC(=O)Nc3ccc(O)cc3)C2=O)c1 -4.8%
COc1ccc(C(=O)Nc2ccc(Cl)cc2C(=O)NCc2ccco2)cc1 14%
COc1ccc(N=C2S/C(=C\c3ccc(OCC(=O)O)cc3)C(=O)N2CCc2c[nH]c3ccccc23)cc1 -10.9%
CC(=O)c1cc2c(cc1N/C(=N/S(=O)(=O)c1ccccc1)c1ccc(Cl)cc1)OCO2 13.2%
O=C(NN1CCOCC1)c1ccccc1Br 2.6%
COc1ccc(C(=O)/C=C/C(=O)N(CC(=O)NC2CCCCC2)Cc2ccccc2)c(O)c1 -0.1%
COC(=O)c1ccc(CSc2nc(C)nc3c2c(=O)n(C)c(=O)n3C)o1 -16.8%
COc1cc(/C=N/N=C(N)N)ccc1OCc1ccccc1Cl -8.2%
Cc1ccc(C2=NN(S(C)(=O)=O)C(c3ccc4c(c3)OCO4)C2)cc1 (stereo not given) 6.3%
CC1=CC(=C(C#N)c2nc3ccccc3s2)C=C(C)N1CC1CCCO1 (stereo not given) 3.3%
O=C(CCCN1C(=O)/C(=C\c2cccs2)SC1=S)Nc1cccc(C(=O)O)c1 0.3%
CCn1cnc2cc(NCc3ccc(OC)cc3)ccc21 -12.4%
COc1ccc(/C=C2\SC(=S)N(CCC(=O)Nc3cccc(C(=O)O)c3)C2=O)cc1 2.8%
COCc1cc(/C=N\NC(=O)Cc2ccc(Cl)cc2)ccc1OC 1.9%
O=C(CCC1N=C2c3ccccc3N=C(SCC(=O)NCC3CCCO3)N2C1=O)NCc1ccc(F)cc1 (stereo not given) -0.5%
Nc1ccc(S(=O)(=O)NC(Cc2ccccc2)C(=O)O)cc1 (stereo not given) -10.2%
CCOC(=O)N1CC=C2C(C#N)=C(N)C(C#N)(C#N)[C@H](c3ccsc3)[C@H]2C1 7.2%
O=C(CCN1C(=O)/C(=C\C=C\c2ccccc2)SC1=S)Nc1ccc(C(=O)O)cc1 1.6%
O=c1cc(CSCc2ccc(Cl)cc2)[nH]c(=O)[nH]1 2.3%
C=CCn1c(SCC(=O)N(C)C2CCS(=O)(=O)C2)nnc1-c1ccncc1 (stereo not given) 11.4%
N/C(=N\OC(=O)COc1ccccc1)c1ccncc1 -1.4%
O=C(CSc1nnc(Cn2c(=O)sc3ccccc32)n1-c1ccccc1)NCC1CCCO1 (stereo not given) 15.8%
CC[n+]1ccccc1/C=C/c1ccc(N(C)C)cc1 -10.4%
O=[N+]([O-])c1c(Nc2cccc(O)c2)cc(Cl)c2nonc12 35%
Cc1cccc(Cc2cnc(N3C(=N)SC(C)C3=O)s2)c1 (stereo not given) -5.2%
CC(C)NC(=O)/C(C#N)=C/c1ccc(N(C)C)o1 19.2%
NS(=O)(=O)c1ccc(CCNC(=O)CCCOc2ccccc2)cc1 3.9%
CC(CCc1ccccc1)NC(=O)CCN1N=C(c2ccccc2)CCC1=O (stereo not given) -14.8%
Cc1ccccc1COc1ccc2oc(C)c(C(=O)O)c2c1 -10.4%
CN1CCc2nc(NC(=O)c3cccc(OC(F)F)c3)sc2C1 4.4%
COC(=O)c1sc(N2C(=O)C(O)=C(C(=O)c3ccc(C)o3)C2c2ccc([N+](=O)[O-])cc2)nc1C (stereo not given) -3.4%
COc1ccccc1NC(=O)N1CCN(Cc2ccc3c(c2)OCO3)CC1 -7.3%
O=C(NC(c1ccccc1)c1ccccc1)c1ccc(CO)cc1 7%
Cc1ccc(-c2cc(-c3ccco3)c3c(N)c(C(=O)NN)oc3n2)cc1 -7.6%
O=C(/C=C/c1ccccc1)NC(NC(=S)Nc1ccc(Cl)cc1)C(Cl)(Cl)Cl (stereo not given) -0.3%
Cc1ccc(N/C(N)=N/c2nc(CSc3ccccn3)cc(=O)[nH]2)c(C)c1 2.7%
COc1ccc2c(c1)NC(c1cc(Cl)cc(Cl)c1O)c1cccn1-2 (stereo not given) 12.6%
COc1ccc(C(=O)NNS(=O)(=O)c2ccccc2)cc1 -5.9%
CC1=C(C(=O)Nc2ccccc2C(=O)N2CCC(C)CC2)SCCO1 -12.3%
CCCc1c(O)nc(SCC(=O)NCc2ccco2)[nH]c1=O -14.7%
Cc1ccc(/C=C(/C#N)C(=O)NC(C)c2ccccc2)o1 (stereo not given) -7.7%
CCCN1C(=O)/C(=C/c2c(N3CCNC(=O)C3CC(=O)OCC)nc3c(C)cccn3c2=O)SC1=S (stereo not given) 33%
CC(=O)N1CC=C2C(C#N)=C(N)C(C#N)(C#N)[C@H](c3ccoc3)[C@H]2C1 2.7%
COC(=O)C1CN(S(=O)(=O)c2cc(OC)ccc2OC)CCS1 (stereo not given) -8.4%
O=C(CCCN1C(=O)/C(=C/c2ccccc2)SC1=S)Nc1cccc(O)c1 -8.3%
CC(C)N1C(=O)S/C(=C\c2ccc(-c3ccc(Cl)c(C(=O)O)c3)o2)C1=O -27.6%
CCCS(=O)(=O)c1c(S(=O)(=O)CCC)c2c3ccccc3ccn2c1C(N)=O -10.5%
COc1ccc(S(=O)(=O)N2CCOC2CNC(=O)C(=O)NCCc2c[nH]c3ccccc23)cc1 (stereo not given) 4.5%
Cc1ccsc1-c1nc(C(N)=O)c2[nH]c(=O)n(-c3ccc(Cl)cc3)c2n1 -1.2%
O=c1c(Cl)c(Cl)cnn1Cc1ccc(F)cc1 49.1%
CCOC(=O)C1=C(Cc2ccc(F)cc2)C(=O)c2ccccc2C1=O 11.7%
N#C/C(=C\c1ccc(N2CCOCC2)o1)c1nc2ccccc2[nH]1 26.1%
CSc1nc2ccccc2cc1/C=C(\C#N)c1cccc(Cl)c1 3.7%
CCn1c(Oc2ccc(F)cc2)nc2c1c(=O)n(C)c(=O)n2C 5.5%
C[N+]1=C(/C=C/Nc2ccccc2Cl)C(C)(C)c2ccccc21 6.8%
COC(=O)Cn1c(C)c(/C=C/c2cc[n+](C)cc2)c2ccccc21 17.9%
COc1ccc(CCC(=O)Nc2ccc(Cl)c(S(=O)(=O)N3CCCC3)c2)cc1 -7.8%
COc1ccc(C2CC(c3ccc(F)cc3)=NN2c2ccccc2)cc1OC (stereo not given) -7.1%
O=C(O)c1ccc(COc2ccccc2[N+](=O)[O-])o1 9.8%
O=S(=O)(Nc1nc2ccccc2s1)c1cc(F)ccc1F -10.3%
COc1ccc(C2c3c(ccc4ccccc34)Oc3ncn4nc(CO/N=C/c5ccccc5)nc4c32)cc1 (stereo not given) -1.8%
Nc1nonc1-n1nnc(C(=O)N/N=C/c2ccc(OCc3ccc(F)cc3)cc2)c1COc1ccccc1 5.9%
O=C(N/N=C/c1cccs1)[C@H]1C[C@@H]1c1ccccc1 9.8%
COc1ccc2c(c1)c(/C=C/c1cc[n+](C)cc1)cn2C 48.7%
O=C(CCN1C(=O)/C(=C/c2ccc3c(c2)OCO3)SC1=S)Nc1ccccc1 15.7%
CCCCCC(=O)N/N=C(\C)c1ccc(Cl)cc1 -9.2%
N#CC(C#N)=C1C=C2C=C(N3CCCCCC3)CCC2CC1 (stereo not given) 46%
CCOc1ccc(/C=C/C(=O)c2ccccc2)cc1 7%
O=C(NCc1ccc2c(c1)OCO2)C1CC(=O)N(CCc2ccc(Cl)cc2)C1 (stereo not given) -11.7%
CCN(CC)c1ccc2c(C)c(Cl)c(=O)oc2c1 8.4%
O=C(NCC1CC1)Nc1ccccc1 -5%
c1ccc(-c2ccc(SCc3cccnc3)nn2)nc1 -18.4%
O=C1C(=O)N(CCN2CCOCC2)C(c2cccc(Cl)c2)/C1=C(\O)c1ccc2c(c1)OCCO2 (stereo not given) -1.2%
COc1ccc(C2Nc3cc(OC)ccc3-n3cccc32)cc1 (stereo not given) 7%
Oc1ccc(/C=N/Nc2nc(-c3cccnc3)nc3ccccc23)c(O)c1 8.3%
NC1=NC(=O)C2(COC(c3cccnc3)OC2)S1 (stereo not given) -12.6%
O=C(Nc1cc([N+](=O)[O-])ccc1N1CCCC1)c1ccco1 -5%
